Where “and” joins values, the source holds several entries; their conditions need not be identical. Equal values may be shown once. Compounds without any hit were thinned out: in the full panel of roughly 83,000, 20% have a hit.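 Negative percent growth values reflect cell death: -40 means 40% of the cells present at the start died, and -100 means all died.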 A number with no mark means an inactive call. Calls of active or inactive are those of the source. The calls were made as follows: active = growth percent below 10; inactive = the rest.

The test relates to MDA-MB-468 breast. Briefly: NCI-60 one-dose screen, 48 h (100 = growth as untreated, 0 = no growth, -100 = all killed). The conditions noted are these: 10 µM unless noted.
Consider `COc1ccc(-n2c(NC(=O)N3CCN(C)CC3)c(C#N)c3ccccc32)cc1`, for which the growth was 38.3%. With `N#Cc1c(NC(=O)N2CCOCC2)n(-c2ccc(OC(F)(F)F)cc2)c2cc(F)ccc12` the figure was 89.1%. Regarding `COc1ccc(-c2nc3ccccc3n2CC(=O)N=Nc2c(O)[nH]c3ccc(Br)cc23)cc1`, the growth is 56.1%. `O=C1Nc2ccccc2/C1=C/C(=O)c1cc2ccccc2oc1=O`: the growth is 54.4%. In the case of `COc1sc(/C=N/NC(=O)c2[nH]c3ccc(Br)cc3c2-c2ccccc2)cc1Br` it was -14.5% (active); in that of `CSc1ccc(OCc2nc3ccccc3n2-c2cccc(NS(C)(=O)=O)c2)cc1`, 110% and 98.2%. With `O=C(NNC(=O)c1ccc(OCc2nc3ccc(Cl)cc3[nH]2)cc1)Nc1ccc(Cl)c(Cl)c1` the figure was -14.8% (active); with `COc1cc(C2CC(c3ccc(F)cc3)=Nc3c(N)nc(N)nc3N2)ccc1Oc1nc(Nc2ccc(F)cc2)nc(N(C)C)n1` (configuration not stated), -17.8% (active).

As to `NC1(c2ccc(-c3ccc4ncnc(NCc5ccccc5)c4c3)cn2)COC1`, the growth was 102% and 103%. With `C#CCN(C)CCCOc1ccc(N(CC)C(=O)c2cc(C(C)C)c(O)cc2O)cc1Cl` the figure was -46.8% (active); with `C#CCCCNCCNc1ccnc2cc(Cl)ccc12`, 50.4%. With `COc1cc(CNC(=O)C[C@H](C)CCC=C(C)C)ccc1OCc1cn(-c2ccccc2F)nn1` the figure was 57.7%.

Consider `CCOc1ccccc1NC(=O)N/C(N)=N/c1nc2ccccc2s1`, for which the growth is -11.4% (active).

`N#CC1=C(c2cccs2)Nc2c(c(-c3ccccc3)nn2-c2ccccc2)C12C(=O)Nc1ccc(Br)cc12` (configuration not stated): the growth was -31.9% (active). In the case of `COc1cc(CNC(=O)C[C@H](C)CCC=C(C)C)ccc1OCc1cn(-c2ccc(Cl)c(Cl)c2)nn1` it was 55%. With `CN1C(=O)/C(=C\C(=O)c2cc3ccccc3oc2=O)c2ccccc21` the figure was 28.8%; with `COc1ccc(Nc2nnc(-c3c[nH]c4ccccc34)o2)cc1`, -7.14% (active); with `Cc1ccc(C2CC(c3ccc(NC(=O)Nc4ccccc4)cc3)=NN2c2ccc(S(N)(=O)=O)cc2)cc1` (configuration not stated), -93.4% (active). As to `Cc1ccc(C(=O)Nc2cc(-n3cnc(F)c3)cc(C(F)(F)F)c2)cc1C#Cc1cnc2cccnn12`, the growth is 81.7%. As to `CCCCCCCCc1ccc(C(=O)Nc2ccc(C)c(OP(=O)(O)O)c2)cc1`, the growth was 104%. As to `C=CCn1c(O)c(N=Nc2nc(-c3cc4ccccc4oc3=O)cs2)c2ccccc21`, the growth is 70.3%. As to `FC(F)(F)c1cc2c(Cl)ncnc2n1CCN1CCOCC1`, the growth was 40.1%. With `C/C(=N\Nc1ccc(C(=O)O)cc1)c1cnn(-c2cc(=O)[nH]c3ccc(C)cc23)c1C` the figure was 83.2%. Take `CCN1CCN(Cc2ccc(C(=O)Nc3cccc(Nc4ccc5c(OC)cccc5n4)c3)cc2C(F)(F)F)CC1`: the growth is -94.7% (active). In the case of `Nc1nn2c(-c3cc4cc(Br)ccc4oc3=O)ccnc2c1N=Nc1ccccc1` it was 46.2%. With `Cc1cccc(-c2ccccc2Oc2ccc3nnc(Cl)n3n2)c1` the figure was 98.3%; with `Cc1ccc(/C=C/C(=O)c2ccc(S(=O)(=O)NCCNc3nc(N(C)C)nc(N4CCOCC4)n3)cc2)cc1`, 67.3%; with `C#CCN(C)CCCOc1ccc(N(C)C(=O)c2cc(C(C)C)c(O)cc2O)cc1Cl`, -30.8% (active). For `Cc1ccc(C(=O)C[n+]2cccc3c4ccccc4ccc32)cc1`, the growth is -10.3% (active). As to `COc1ccc(NC(=O)N/N=C/c2c[nH]c3ccccc23)cc1`, the growth is 16.4%. In the case of `O=C(CSc1nc2ccccc2c(=O)[nH]1)NNC(=O)c1ccccc1Cl` it was 137%. With `CC[C@]12C=CCN3CC[C@]4(C(=C(C(=O)OC)C1)Nc1cc(OC)c([C@@H]5[C@H]6O[C@H]6[C@@]6(CC)CC(C(=O)OC)=C7Nc8cc(O)ccc8[C@@]78CCN5[C@@H]68)cc14)[C@@H]32` the figure was -48.9% (active); with `O=C(Cc1c(-c2ccccc2[N+](=O)[O-])n(-c2ncnc3c2c(-c2ccccc2)c(-c2ccccc2)n3Cc2ccccc2)[nH]c1=O)c1ccc(Cl)c(Cl)c1`, -23.5% (active). In the case of `COc1ccc2[nH]c(O)c(N=Nc3nc(-c4ccc(Cl)cc4)cs3)c2c1` it was -60.8% (active). As for `O=C(CSc1nnc(-c2ccc(-c3nc4ccccc4[nH]3)cc2)o1)Nc1ccccc1`, the growth was 92.9%. In the case of `CN(C)CCOc1ccc(C(=O)C2[C@H](c3ccc(Cl)cc3)[C@@H](c3ccccc3)NC23C(=O)Nc2ccc(Cl)cc23)cc1` (some centres not stated), the growth is -92.3% (active). With `COc1cc(/C=C/C(=O)c2cnn(-c3cc(=O)[nH]c4ccc(Cl)cc34)c2C)cc(OC)c1OC` the figure was -83.1% (active).

Source of the values: PubChem BioAssay (NCI).
